# Results taken from PubChem BioAssay AID1159580 (chemical genetic matrix, 2015).
# Among all 5,500 compounds or so, about 2,000 (36%) were called active. Another 18% or so got no clear call; they are omitted. The list shows a part of the results. Unmarked numbers belong to inactive results. Cut-off read from the data, not from the text of the source: active = normalized growth mostly below about 0.91 (no sharp cut-off); inconclusive = no clear call, values can overlap the other calls; inactive = mostly above about 0.92.
# Assay: chemical genetic growth profiling, strain panel (AID 1159580);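 note: tested at 20 µM; growth read once vehicle control cultures reached saturation at 30 °C; 1 = growth at the plate median or of vehicle wells; lower values mean less growth of the strain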
# Conditions: S. cerevisiae deletion strains, growth OD
# [1] = locus YDL101C, strain DUN1, hits give low values
# [2] = locus YDR150W, strain NUM1, hits give low values
# [3] = locus YGR078C, strain PAC10, hits give low values
# [4] = locus YHR030C, strain SLT2, hits give low values
# [5] = locus YJR075W, strain HOC1, hits give low values
# [6] = locus YMR263W, strain SAP30, hits give low values
# [7] = locus YNL128W, strain TEP1, hits give low values
# [8] = locus YNL153C, strain GIM3, hits give low values
# [9] = locus YNL322C, strain KRE1, hits give low values
# [10] = locus YPL055C, strain LGE1, hits give low values
# [11] = locus YAL040C, strain CLN3, hits give low values
# [12] = locus YCL061C, strain MRC1 (second series), hits give low values
# [13] = locus YDR363W, strain ESC2, hits give low values
# [14] = locus YER002W, strain NOP16, hits give low values
# [15] = locus YMR307W, strain GAS1, hits give low values
# [16] = locus YNL175C, strain NOP13, hits give low values
# [17] = locus YNL197C, strain WHI3, hits give low values
# [18] = locus YNL224C, strain SQS1, hits give low values
# [19] = locus YOR083W, strain WHI5 (second series), hits give low values
smiles,measurement,setting,value
CCCC(C)(SCC(=O)O)SCC(=O)O,normalized growth,"locus YAL013W, strain DEP1, hits give low values",1
same,normalized growth,"locus YBR229C, strain ROT2, hits give low values",1
same,normalized growth,[1],1.09
same,normalized growth,[2],1.03
same,normalized growth,"locus YEL061C, strain CIN8, hits give low values",0.951
same,normalized growth,[3],1.02
same,normalized growth,[4],1.03
same,normalized growth,"locus YHR087W, strain rtc3, hits give low values",0.98
same,normalized growth,"locus YJL187C, strain SWE1, hits give low values",1
same,normalized growth,"locus YJR043C, strain POL32, hits give low values",1.01
same,normalized growth,[5],1.04
same,normalized growth,"locus YKL190W, strain CNB1, hits give low values",0.992
same,normalized growth,"locus YLR039C, strain RIC1, hits give low values",0.981
same,normalized growth,"locus YLR058C, strain SHM2 (second series), hits give low values",0.984
same,normalized growth,"locus YLR085C, strain ARP6, hits give low values",1.02
same,normalized growth,"locus YLR262C, strain YPT6, hits give low values",1.02
same,normalized growth,"locus YML094W, strain GIM5, hits give low values",0.993
same,normalized growth,"locus YMR219W, strain ESC1, hits give low values",0.999
same,normalized growth,[6],1.01
same,normalized growth,[7],0.985
same,normalized growth,[8],1.04
same,normalized growth,"locus YNL298W, strain CLA4 (second series), hits give low values",1.02
same,normalized growth,[9],0.993
same,normalized growth,"locus YNR030W, strain Alg12, hits give low values",1.01
same,normalized growth,"locus YOL006C, strain TOP1, hits give low values",1
same,normalized growth,[10],1
same,normalized growth,"locus YPL241C, strain CIN2, hits give low values",1.05
same,normalized growth,"locus YPR135W, strain CTF4, hits give low values",1.08
CCCCCCCCCCCCCCSCC(=O)O,normalized growth,[11],0.97
same,normalized growth,[12],1.01
same,normalized growth,[2],0.997
same,normalized growth,[13],0.993
same,normalized growth,[14],0.937
same,normalized growth,[3],0.998
same,normalized growth,"locus YGR229C, strain SMI1, hits give low values",0.959
same,normalized growth,[5],0.99
same,normalized growth,[6],1
same,normalized growth,[15],0.992
same,normalized growth,[16],0.938
same,normalized growth,[17],0.957
same,normalized growth,[18],0.954
same,normalized growth,[19],0.825 (active)
same,normalized growth,[10],0.955
N#CC(Cc1ccc(O)c(O)c1)C(=O)N1CCc2ccccc21 (stereo not drawn),normalized growth,[11],0.961
same,normalized growth,[12],0.986
same,normalized growth,[2],0.997
same,normalized growth,[13],0.97
same,normalized growth,[14],1.01
same,normalized growth,[5],0.995
same,normalized growth,[15],0.986
same,normalized growth,[7],0.996
same,normalized growth,[8],0.977
same,normalized growth,[16],0.999
same,normalized growth,[17],1.02
same,normalized growth,[18],0.994
same,normalized growth,[9],0.952
same,normalized growth,[19],0.965
C=CC(=O)N1CCc2cc([N+](=O)[O-])ccc21,normalized growth,"locus YAR019C, strain CDC15, hits give low values",0.735 (active)
same,normalized growth,"locus YBL105C, strain PKC1, hits give low values",0.778 (active)
same,normalized growth,"locus YBR135W, strain CKS1, hits give low values",0.766 (active)
same,normalized growth,"locus YBR136W, strain MEC1, hits give low values",0.764 (active)
same,normalized growth,"locus YBR160W, strain CDC28, hits give low values",0.791 (active)
same,normalized growth,"locus YDL017W, strain CDC7, hits give low values",0.8 (active)
same,normalized growth,"locus YDL028C, strain MPS1, hits give low values",0.796 (active)
same,normalized growth,[1],0.789 (active)
same,normalized growth,"locus YDL108W, strain KIN28, hits give low values",0.798 (active)
same,normalized growth,"locus YDL132W, strain cdc53, hits give low values",0.725 (active)
same,normalized growth,"locus YDL214C, strain PRR2, hits give low values",0.37 (active)
same,normalized growth,"locus YDR052C, strain DBF4, hits give low values",0.827 (active)
same,normalized growth,"locus YDR054C, strain cdc34, hits give low values",0.689 (active)
same,normalized growth,"locus YDR226W, strain ADK1, hits give low values",0.839 (active)
same,normalized growth,"locus YDR477W, strain SNF1, hits give low values",0.335 (active)
same,normalized growth,"locus YER123W, strain YCK3, hits give low values",0.236 (active)
same,normalized growth,"locus YER133W, strain GLC7, hits give low values",0.275 (active)
same,normalized growth,"locus YFL009W, strain cdc4, hits give low values",0.739 (active)
same,normalized growth,"locus YFL029C, strain CAK1, hits give low values",0.72 (active)
same,normalized growth,"locus YFR003C, strain YPI1, hits give low values",0.807 (active)
same,normalized growth,"locus YFR019W, strain FAB1, hits give low values",0.369 (active)
same,normalized growth,"locus YFR028C, strain CDC14, hits give low values",0.805 (active)
same,normalized growth,"locus YGR040W, strain KSS1, hits give low values",0.287 (active)
same,normalized growth,"locus YGR052W, strain FMP48, hits give low values",0.308 (active)
same,normalized growth,"locus YGR092W, strain DBF2, hits give low values",0.12 (active)
same,normalized growth,[4],0.253 (active)
same,normalized growth,"locus YHR079C, strain IRE1, hits give low values",0.255 (active)
same,normalized growth,"locus YHR082C, strain KSP1, hits give low values",0.263 (active)
same,normalized growth,"locus YHR205W, strain SCH9, hits give low values",0.228 (active)
same,normalized growth,"locus YIL147C, strain SLN1, hits give low values",0.794 (active)
same,normalized growth,"locus YJL095W, strain BCK1, hits give low values",0.276 (active)
same,normalized growth,"locus YJL128C, strain PBS2, hits give low values",0.842
same,normalized growth,"locus YJL157C, strain FAR1, hits give low values",0.315 (active)
same,normalized growth,"locus YJR016C, strain ILV3, hits give low values",0.742 (active)
same,normalized growth,"locus YJR066W, strain TOR1 (second series), hits give low values",0.24 (active)
same,normalized growth,"locus YJR066W, strain TOR1, hits give low values",0.274 (active)
same,normalized growth,"locus YKL048C, strain ELM1, hits give low values",0.556 (active)
same,normalized growth,"locus YKL067W, strain YNK1, hits give low values",0.35 (active)
same,normalized growth,"locus YKL101W, strain HSL1, hits give low values",0.46 (active)
same,normalized growth,"locus YKL193C, strain SDS22, hits give low values",0.729 (active)
same,normalized growth,"locus YKL203C, strain TOR2, hits give low values",0.355 (active)
same,normalized growth,"locus YLR113W, strain HOG1, hits give low values",0.247 (active)
same,normalized growth,"locus YLR133W, strain CKI1, hits give low values",0.409 (active)
same,normalized growth,"locus YLR403W, strain SFP1, hits give low values",0.271 (active)
same,normalized growth,"locus YML070W, strain DAK1, hits give low values",0.311 (active)
same,normalized growth,"locus YMR001C, strain CDC5, hits give low values",0.744 (active)
same,normalized growth,"locus YMR205C, strain PFK2 (second series), hits give low values",0.424 (active)
same,normalized growth,"locus YMR277W, strain FCP1, hits give low values",0.746 (active)
same,normalized growth,"locus YNL006W, strain LST8, hits give low values",0.754 (active)
same,normalized growth,"locus YNL020C, strain ARK1, hits give low values",0.412 (active)
same,normalized growth,"locus YNL161W, strain CBK1, hits give low values",0.737 (active)
same,normalized growth,"locus YNL183C, strain NPR1, hits give low values",0.22 (active)
same,normalized growth,"locus YNL207W, strain RIO2, hits give low values",0.757 (active)
same,normalized growth,"locus YNL222W, strain SSU72, hits give low values",0.734 (active)
same,normalized growth,"locus YNL307C, strain MCK1 (second series), hits give low values",0.323 (active)
same,normalized growth,"locus YOL078W, strain AVO1, hits give low values",0.71 (active)
same,normalized growth,"locus YOL136C, strain PFK27, hits give low values",0.316 (active)
same,normalized growth,"locus YOR061W, strain CKA2, hits give low values",0.498 (active)
same,normalized growth,"locus YOR119C, strain RIO1, hits give low values",0.334 (active)
same,normalized growth,"locus YOR231W, strain MKK1, hits give low values",0.255 (active)
same,normalized growth,"locus YOR329C, strain SCD5, hits give low values",0.759 (active)
same,normalized growth,"locus YPL031C, strain PHO85, hits give low values",0.268 (active)
same,normalized growth,"locus YPL153C, strain RAD53, hits give low values",0.273 (active)
same,normalized growth,"locus YPL204W, strain HRR25, hits give low values",0.282 (active)
same,normalized growth,"locus YPL209C, strain IPL1, hits give low values",0.778 (active)
same,normalized growth,"locus YPL256C, strain CLN2, hits give low values",0.299 (active)
same,normalized growth,"locus YPR025C, strain CCL1, hits give low values",0.764 (active)
same,normalized growth,"locus YPR106W, strain ISR1, hits give low values",0.864 (active)
same,normalized growth,"locus YPR111W, strain DBF20, hits give low values",0.887
same,normalized growth,"strain NNK1, hits give low values",0.824 (active)
same,normalized growth,"strain TSCII, hits give low values",0.643 (active)
